Results published in PubChem BioAssay (Tox21).
Results filed as inconclusive are left out. Calls of active or inactive are those of the source. Unless noted, calls follow the shape of the dose curve; as a rule, active = well fitted curve in the direction sought with a large enough effect in the repeat runs; inconclusive = weak or mixed curves; inactive = no such curve, though single readings can be large; an effect the other way counts as inactive or inconclusive.

What was measured:
[1] = biological target: Thyrotropin receptor (Homo sapiens) (UniProt P16473); assay: qHTS assay to identify small molecule agonists of the thyroid stimulating hormone receptor (TSHR) signaling pathway (AID 1224843; calls by dose curve; also: nearly all actives have a fitted effect of over 45% in size; also: potency is read from the fitted curve at half-maximal effect)
Sequence of Thyrotropin receptor (Homo sapiens) (P16473 whole entry, looked up): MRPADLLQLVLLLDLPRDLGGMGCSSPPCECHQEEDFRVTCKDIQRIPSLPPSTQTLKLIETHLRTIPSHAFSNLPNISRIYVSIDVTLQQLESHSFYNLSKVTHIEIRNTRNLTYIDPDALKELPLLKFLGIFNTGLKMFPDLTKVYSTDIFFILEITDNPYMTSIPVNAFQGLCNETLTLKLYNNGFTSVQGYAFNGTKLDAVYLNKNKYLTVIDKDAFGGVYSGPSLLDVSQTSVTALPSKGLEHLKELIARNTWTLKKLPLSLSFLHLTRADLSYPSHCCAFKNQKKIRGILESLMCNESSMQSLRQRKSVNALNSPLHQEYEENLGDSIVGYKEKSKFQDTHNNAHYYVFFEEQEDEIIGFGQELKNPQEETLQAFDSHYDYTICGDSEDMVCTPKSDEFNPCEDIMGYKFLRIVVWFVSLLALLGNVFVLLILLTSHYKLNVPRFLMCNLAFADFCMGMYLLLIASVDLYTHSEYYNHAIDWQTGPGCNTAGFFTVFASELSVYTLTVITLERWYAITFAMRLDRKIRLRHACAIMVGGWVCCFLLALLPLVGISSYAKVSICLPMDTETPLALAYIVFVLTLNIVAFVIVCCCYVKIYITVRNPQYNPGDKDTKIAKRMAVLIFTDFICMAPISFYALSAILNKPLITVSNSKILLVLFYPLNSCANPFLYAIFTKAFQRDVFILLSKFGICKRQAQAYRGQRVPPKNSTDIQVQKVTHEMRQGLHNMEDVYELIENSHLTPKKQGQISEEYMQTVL
Summary of the method: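 Using 15 concentrations per compound in triplicate, cAMP production was monitored in TSHR-HEK293 cells after 30 min compound incubation at RT; HTRF reagents followed, with fluorescence intensity recorded after 1 h.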

[2] = qHTS assay to identify small molecule agonists of the hypoxia (HIF-1) signaling pathway - cell viability counter screen (AID 1224844; calls by dose curve; also: nearly all actives have a fitted effect of over 50% in size)
Summary of the method: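 Same wells as the HIF-1 reporter screen; ME-180 cells carrying HRE-bla, 17 hr treatment at 37C; CellTiter-Glo luminescence read after 30 min at room temperature.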

[3] = qHTS assay to identify small molecule agonists of H2AX (AID 1224845; active = well fitted activation curve with a large enough effect in the signal ratio in the repeat runs, not every such curve was filed as active; the % refers to the signal ratio; also: potency is read from the fitted curve at half-maximal effect)
Summary of the method: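 Wild-type CHO-K1 cells plated overnight, then exposed 3 hr at 37C to compounds at 15 concentrations (0.76% DMSO). Lysed, then HTRF anti-pH2AX(S139)-cryptate/anti-H2AX-d2 detection after 24 hr at room temperature; emissions 665 and 620 nm.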

[4] = qHTS assay to identify small molecule agonists of the hypoxia (HIF-1) signaling pathway (AID 1224846; active = well fitted activation curve with a large enough effect in the signal ratio in the repeat runs, not every such curve was filed as active; the % refers to the signal ratio)
Summary of the method: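 In ME-180 cells bearing an HRE-bla construct, 17 h treatment with DMSO-dissolved compounds at 37C was followed by CCF4-AM loading to quantify reporter induction.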

[5] = qHTS assay to identify small molecule agonists of H2AX - cell viability counter screen (AID 1224847; calls by dose curve; also: top concentration of the series differs between compounds; nearly all actives have a fitted effect of over 30% in size)
Summary of the method: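 Cells plated first: CHO-K1, 1000 per well in 10% FBS medium, incubated overnight at 37C. Then 15-point compound titration added (final DMSO 0.76%) for 3 hr. Finally CellTiter-Glo added and luminescence read.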

[6] = qHTS RealTime-Glo MT Cell Viability Assay in HepG2 cells - 24 hour (AID 1224867); also: nearly all actives have a fitted effect of over 50% in size
Summary of the method: (§1)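 HepG2 cells were seeded at 600 cells/well together with NanoLuc luciferase and a cell-permeant prosubstrate, preincubated 5 h at 37 C/5% CO2, then pin-dosed with compounds in DMSO. Nonlytic luminescence from viable cells was read at each time point.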

[7] = qHTS RealTime-Glo MT Cell Viability Assay in HEK293 cells - 32 hour (AID 1224868); also: nearly all actives have a fitted effect of over 50% in size; also: potency is read from the fitted curve at half-maximal effect
Summary of the method: (§2)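 HEK293 cells were seeded at 600 cells/well together with NanoLuc luciferase and cell-permeant prosubstrate, preincubated 5 h at 37 C/5% CO2, then given compound in DMSO by pintool. Luminescence from viable-cell prosubstrate reduction was read repeatedly over 40 h.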

[8] = A CellTox Green Cytotoxicity Assay to monitor cytotoxicity in HEK293 cells - 0 hour (AID 1224869); also: nearly all actives have a fitted effect of over 50% in size
Summary of the method: (§3)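 Homogeneous no-lysis format: HEK293 cell suspension mixed with CellTox Green reagent, seeded, incubated 5 h at 37 C/5% CO2, then dosed by pintool with compound in DMSO.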

[9] = qHTS RealTime-Glo MT Cell Viability Assay in HepG2 cells - 40 hour (AID 1224870); also: nearly all actives have a fitted effect of over 50% in size
Summary of the method: (§4)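 HepG2 cells mixed with RealTime-Glo MT reagents (NanoLuc plus cell-permeant prosubstrate) were seeded at 600 cells/well, incubated 5 h at 37 C/5% CO2, then pinned with compounds in DMSO; nonlytic luminescence tracked viability during 40 h treatment.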

[10] = A CellTox Green Cytotoxicity Assay to monitor cytotoxicity in HEK293 cells - 40 hour (AID 1224871); also: nearly all actives have a fitted effect of over 45% in size
Summary of the method: as §3

[11] = qHTS RealTime-Glo MT Cell Viability Assay in HEK293 cells - 16 hour (AID 1224872)
Summary of the method: as §2

[12] = qHTS RealTime-Glo MT Cell Viability Assay in HepG2 cells - 8 hour (AID 1224873); also: nearly all actives have a fitted effect of over 55% in size
Summary of the method: as §4

[13] = qHTS RealTime-Glo MT Cell Viability Assay in HEK293 cells - 40 hour (AID 1224874); settings: RealTime-Glo luminescence; max response: hits give low values; also: nearly all actives have a fitted effect of over 50% in size
Summary of the method: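 Measured as luminescence from the same continuously cultured HEK293 wells at successive time points (0, 8, 16, 24, 32, 40 h) after compound addition. Reagent present from seeding; dosing at 5 h; incubation 37 C.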

[14] = A CellTox Green Cytotoxicity Assay to monitor cytotoxicity in HEK293 cells - 24 hour (AID 1224875); also: nearly all actives have a fitted effect of over 45% in size
Summary of the method: as §3

[15] = A CellTox Green Cytotoxicity Assay to monitor cytotoxicity in HepG2 cells - 16 hour (AID 1224876); also: nearly all actives have a fitted effect of over 45% in size
Summary of the method: (§5)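 Fluorescent DNA-binding dye, 600 HepG2 cells/well, 5 h preincubation then compound in DMSO; same plates read at 0–40 h, 37 C.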

[16] = qHTS RealTime-Glo MT Cell Viability Assay in HepG2 cells - 32 hour (AID 1224877); also: nearly all actives have a fitted effect of over 55% in size
Summary of the method: as §1

[17] = A CellTox Green Cytotoxicity Assay to monitor cytotoxicity in HepG2 cells - 24 hour (AID 1224878); also: nearly all actives have a fitted effect of over 45% in size
Summary of the method: as §5

[18] = A CellTox Green Cytotoxicity Assay to monitor cytotoxicity in HepG2 cells - 40 hour (AID 1224879); also: nearly all actives have a fitted effect of over 40% in size; also: potency is read from the fitted curve at half-maximal effect
Summary of the method: as §5

[19] = qHTS assay to identify small molecule antagonists of the estrogen related receptor (ERR) signaling pathway from Tox21 library (AID 1224848); also: nearly all actives have a fitted effect of over 50% in size; also: potency is read from the fitted curve at half-maximal effect
Summary of the method: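 Tox21 10K compounds in DMSO tested for ERR pathway antagonism in NTP's ERR cell line; 18 h, 37 C exposure; ONE-Glo luminescence.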

[20] = qHTS assay to identify small molecule agonists of the estrogen related receptor (ERR) signaling pathway from Tox21 library (AID 1224849; calls by dose curve; also: nearly all actives have a fitted effect of over 15% in size); settings: ERR reporter cell line, ONE-Glo luciferase, 18 h; at 92.4 µM (top of the series) unless noted
Summary of the method: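 Reporter cells (ERR, NTP source) treated with Tox21 10K compounds 18 h, 37 C. Readout: ONE-Glo luminescence, 30 min RT.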
% is scaled to controls: 0 for no effect and ±100 for the full control effect.

O=NN1CCCCCC1
inactive: Potency [1] | Potency [2] | Potency [3] | outcome [4] | Potency [5] | Potency [6] | Potency [7] | Potency [8] | Potency [9] | Potency [10] | Potency [11] | Potency [12] | max response [13] 0.127% | Potency [14] | Potency [15] | Potency [16] | Potency [17] | Potency [18]

CCN(C)N=O
inactive: Potency [1] | Potency [2] | Potency [3] | outcome [4] | Potency [5] | Potency [6] | Potency [7] | Potency [8] | Potency [9] | Potency [10] | Potency [11] | Potency [12] | max response [13] 2.13% | Potency [14] | Potency [15] | Potency [16] | Potency [17] | Potency [18]

C[C@H]1CNCCc2ccc(Cl)cc21
inactive: Potency [1] | Potency [2] | Potency [3] | outcome [4] | Potency [5] | Potency [19] | activity change, positive = activation [20] -0.2% [at 42.5 µM] | Potency [6] | Potency [7] | Potency [8] | Potency [9] | Potency [10] | Potency [11] | Potency [12] | max response [13] -6.61% | Potency [14] | Potency [15] | Potency [17] | Potency [18]

ClCC(Br)CBr (centres undefined)
inactive: Potency [1] | Potency [2] | Potency [3] | outcome [4] | Potency [5] | Potency [6] | Potency [7] | Potency [8] | Potency [9] | Potency [10] | Potency [11] | Potency [12] | max response [13] 14.6% | Potency [14] | Potency [15] | Potency [16] | Potency [17] | Potency [18]

CCc1ccc(C(=O)NN(C(=O)c2cc(C)cc(C)c2)C(C)(C)C)cc1
active: Potency [1] 15.4 µM | Potency [19] 30.6 µM
inactive: Potency [2] | Potency [3] | outcome [4] | Potency [5] | activity change, positive = activation [20] -56.4% | Potency [6] | Potency [7] | Potency [8] | Potency [9] | Potency [10] | Potency [11] | Potency [12] | max response [13] -11.5% | Potency [14] | Potency [15] | Potency [17] | Potency [18]

C[N+](C)(C)CCCl
inactive: Potency [1] | Potency [2] | Potency [3] | outcome [4] | Potency [5] | Potency [19] | activity change, positive = activation [20] 3.38% | Potency [6] | Potency [7] | Potency [8] | Potency [9] | Potency [10] | Potency [11] | Potency [12] | max response [13] 21.2% | Potency [15] | Potency [16] | Potency [17] | Potency [18]

COP(=S)(OC)Oc1ccc([N+](=O)[O-])cc1Cl
inactive: Potency [1] | Potency [2] | Potency [3] | outcome [4] | Potency [5] | activity change, positive = activation [20] -29.5% | Potency [6] | Potency [7] | Potency [8] | Potency [9] | Potency [10] | Potency [12] | max response [13] -20.6% | Potency [14] | Potency [15] | Potency [17] | Potency [18]

C=COC(C)=O
inactive: Potency [1] | Potency [2] | Potency [3] | outcome [4] | Potency [5] | Potency [6] | Potency [7] | Potency [8] | Potency [9] | Potency [10] | Potency [11] | Potency [12] | max response [13] 2.49% | Potency [14] | Potency [15] | Potency [16] | Potency [17] | Potency [18]

NC(=O)C(Cl)(Cl)Cl
inactive: Potency [1] | Potency [2] | Potency [3] | outcome [4] | Potency [5] | Potency [6] | Potency [7] | Potency [8] | Potency [9] | Potency [10] | Potency [11] | Potency [12] | max response [13] 16.8% | Potency [14] | Potency [15] | Potency [16] | Potency [17] | Potency [18]

C=CC(=O)OC(C)(C)C
inactive: Potency [1] | Potency [2] | Potency [3] | outcome [4] | Potency [5] | Potency [6] | Potency [7] | Potency [8] | Potency [9] | Potency [10] | Potency [11] | Potency [12] | max response [13] 13.5% | Potency [14] | Potency [15] | Potency [16] | Potency [17] | Potency [18]

CC(=O)NC1CCSC1=O (centres undefined)
inactive: Potency [1] | Potency [2] | Potency [3] | outcome [4] | Potency [5] | Potency [19] | activity change, positive = activation [20] 1.16% [at 42.5 µM] | Potency [6] | Potency [7] | Potency [8] | Potency [9] | Potency [10] | Potency [11] | Potency [12] | max response [13] -1.76% | Potency [15] | Potency [16] | Potency [17] | Potency [18]

C=CC(=O)OCC(C)C
inactive: Potency [1] | Potency [2] | Potency [3] | outcome [4] | Potency [5] | Potency [19] | activity change, positive = activation [20] 5.29% | Potency [6] | Potency [7] | Potency [8] | Potency [9] | Potency [10] | Potency [11] | Potency [12] | max response [13] 15.8% | Potency [15] | Potency [16] | Potency [17] | Potency [18]

Brc1ccccc1
inactive: Potency [1] | Potency [2] | Potency [3] | outcome [4] | Potency [5] | Potency [6] | Potency [7] | Potency [8] | Potency [9] | Potency [10] | Potency [11] | Potency [12] | max response [13] -2.8% | Potency [14] | Potency [15] | Potency [16] | Potency [17] | Potency [18]

CCC(Br)(CC)C(=O)NC(N)=O
inactive: Potency [1] | Potency [2] | Potency [3] | outcome [4] | Potency [5] | Potency [6] | Potency [7] | Potency [8] | Potency [9] | Potency [10] | Potency [11] | Potency [12] | max response [13] 5.12% | Potency [14] | Potency [15] | Potency [16] | Potency [17] | Potency [18]

Clc1cc(C(Cl)(Cl)Cl)cnc1Cl
inactive: Potency [1] | Potency [2] | outcome [4] | Potency [5] | Potency [19] | activity change, positive = activation [20] 0.0985% | Potency [6] | Potency [8] | Potency [12] | Potency [15]
active: Potency [3] 89.8 µM | Potency [7] 34.7 µM | Potency [18] 34.7 µM
